Common to all, as to format: functional
For test [1], the target named is Solute carrier family 2, facilitated glucose transporter member 1 (Homo sapiens) (UniProt P11166). Nature of the test: ST_JUDE_LEISH: Cytotoxicity at 2uM final concentration against transgenic Leishmania Mexicana promastigotes LmGLUT1 that are glucose transport deficient and complemented with the human glucose transporter GLUT1. Activity is measured by DNA content using SYBR green in vitro.

The target of test [2] is Hexose transporter 1 (Plasmodium falciparum) (UniProt O97467). The test is described as follows: ST_JUDE_LEISH: Cytotoxicity at 2uM final concentration against transgenic Leishmania Mexicana promastigotes LmPfHT that are glucose transport deficient and complemented with the Plasmodium falciparum hexose transporter. Activity is measured by DNA content using SYBR green in vitro.

The target of test [3] is Glucose transporter (Leishmania mexicana) (UniProt O61059). Nature of the test: ST_JUDE_LEISH: Cytotoxicity at 2uM final concentration against transgenic Leishmania Mexicana promastigotes LmGT2 that are glucose transport deficient and complemented with the L. Mexicana glucose transporter 2. Activity is measured by DNA content using SYBR green in vitro.

SMILES strings stand for the structures.

Experimental findings from ChEMBL document CHEMBL3433997, “St. Jude Leishmania screening dataset” (2016) are described below.

Sequence of Solute carrier family 2, facilitated glucose transporter member 1 (Homo sapiens) (P11166 whole entry): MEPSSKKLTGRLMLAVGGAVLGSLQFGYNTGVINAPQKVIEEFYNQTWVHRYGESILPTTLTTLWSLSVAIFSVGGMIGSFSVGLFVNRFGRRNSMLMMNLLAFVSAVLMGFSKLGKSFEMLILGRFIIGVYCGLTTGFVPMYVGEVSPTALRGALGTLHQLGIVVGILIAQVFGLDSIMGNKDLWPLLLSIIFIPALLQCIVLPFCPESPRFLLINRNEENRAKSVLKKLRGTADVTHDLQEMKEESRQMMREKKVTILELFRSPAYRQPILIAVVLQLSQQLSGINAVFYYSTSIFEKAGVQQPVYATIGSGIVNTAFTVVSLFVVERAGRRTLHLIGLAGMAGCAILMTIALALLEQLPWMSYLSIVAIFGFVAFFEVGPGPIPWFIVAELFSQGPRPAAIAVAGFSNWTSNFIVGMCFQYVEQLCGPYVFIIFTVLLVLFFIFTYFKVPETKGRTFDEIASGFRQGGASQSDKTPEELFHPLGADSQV

Turning to `O=C(NC(CCCN1CCC(c2ccccc2)CC1)c1ccc(Cl)c(Cl)c1)c1cc(C(F)(F)F)cc(C(F)(F)F)c1` (stereo not drawn), the inhibition in test [1] amounted to 2.06%; in test [2], 1.99%; in test [3] it was 1.89%.
For `CCCCNCc1ccc(-c2nc(CN(Cc3ccc(Cl)c(Cl)c3)S(=O)(=O)c3ccc(NC(C)=O)cc3)cs2)cc1`, in that order: 2.51%, 0.43% and 2.51%.
Consider `CC(O)C1CCCCN1C(=O)c1cccc(-c2ccc(-c3nc4cc(C(F)(F)F)ccc4[nH]3)cc2)c1` (stereo not drawn), for which the inhibition in test [1] turned out to be 0.8%; in test [2], 0.3%; in test [3], 1%.
On to `COc1cccc(CNC[C@@H](O)[C@H](Cc2ccccc2)NC(=O)c2cc(C(C)C)cc(N3CCCC3=O)c2)c1`, for which the inhibition was -1.08% in test [1], 0.91% in test [2] and -1.21% in test [3].
For `COC(=O)c1cccc(CNCc2cccc(-c3ccc(-c4nc5cccc(C)c5[nH]4)cc3)c2)c1`, in that order: 11.9%, 7.9% and 8.52%.
For `CCCCn1c(N)c(N(Cc2ccco2)C(=O)C=Cc2cc(OC)c3c(c2)OCCO3)c(O)nc1=O`, in that order: 3.56%, 1.02% and 3.32%.
For `CCN1CCN(c2cc(C)c3cc(NC(=O)c4ccc(Br)o4)ccc3n2)CC1`, in that order: 6.38%, 6.62% and 8.17%.
In the case of `Cc1cccc2nc(-c3cccc(-c4cccc(CNC(C)C)c4)c3)[nH]c12`, the inhibition in test [1] was -0.63%; in test [2] it was 0.85%; in test [3], 0.35%.
For `OC(COCc1ccc(-c2ccccc2)cc1)CN1CCCCC1` (stereo not drawn), in that order: 2.72%, 1.99% and 3.58%.
For `Cc1ccccc1CNc1nccc(NCCC(=O)Nc2ccccc2)n1`, in that order: 4.53%, 2.1% and 0.01%.
The corresponding values for `O=C(Nc1ccc(Cl)c(Cl)c1)Nc1ccc2nccc(N3CCNCC3)c2c1` are -0.16%, 0.06% and 0.13%.
Consider `COc1cc2nc(NCCc3ccccc3)nc(N(C)Cc3ccccc3)c2cc1OC`, for which the inhibition in test [1] was found to be 5.11%; in test [2], 5.4%; in test [3], 2.95%.
For `NC(=O)c1cnc2cc(-c3ccncc3)cc(Nc3ccc(NC(=O)C4CCCCC4)cc3)c2c1`, in that order: 2.17%, 2.89% and 1.29%.
For `COc1ccc2[nH]c(C)cc(=NN=Cc3ccccc3Cl)c2c1`, in that order: 5.14%, 5.23% and 1.92%.
The corresponding values for `CC(=O)N(C)C1CCN(Cc2cccc(-c3ccc(-c4nc5cc(F)ccc5[nH]4)cc3)c2)C1` (stereo not drawn) are 3.46%, 2.4% and 3.15%.
In the case of `Cc1nc2ccc3ccc(CNc4ccc(C(=O)CC(CCC(=O)O)C(=O)O)cc4)cc3c2c(=O)[nH]1` (stereo not drawn), the values for the inhibition in test [1], in test [2] and in test [3] were -0.57%, -1.01% and -0.36%, respectively.
For `CN(C)c1ccc(NC2=NC(N)=NC(C)(C)N2)cc1`, in that order: 0.38%, 1.5% and 0.7%.
For `COc1ccc(-c2nc(NC(=O)CS(=O)(=O)c3ccccc3)sc2C)cc1`, in that order: 8.8%, 4.92% and 1.25%.
The corresponding values for `CCc1nnc2sc(-c3cccc(NC(=O)c4ccc(OC)c(Cl)c4)c3)nn12` are 1.05%, 2.45% and 3.88%.
Regarding `c1ccc(CN2CCN(CCCCNc3c4ccccc4nc4ccccc34)CC2)cc1`, the inhibition was determined as 31.7% in test [1], 37.9% in test [2] and 19.4% in test [3].
For `COc1ccc2ncc(F)c(CCN3CC(O)C(CNCc4ccc5c(n4)NC(=O)CS5)C3)c2c1` (stereo not drawn), in that order: 1.08%, 1.93% and 2.84%.
Turning to `O=S(=O)(NCCN1CCCC1)c1ccc(-c2cccc(CNCCc3cccs3)c2)s1`, the inhibition in test [1] is 0.02%; in test [2], 2.28%; in test [3] it was 3.42%.
For `N#Cc1ccc(CN2CCC(Oc3ccc(NC(=O)c4ccco4)cc3Cl)C2)cc1` (stereo not drawn), in that order: 3.53%, 0.89% and -0.68%.
For `CCN1CCN(CCCNc2c3ccccc3nc3ccccc23)CC1`, in that order: 65.5%, 55.3% and 39.1%.
For `Cc1cnc(C(=O)Nc2cccc(-c3ccc(-c4nc5cc(F)ccc5[nH]4)cc3)c2)cn1`, in that order: 12.2%, 10% and 8.63%.
With `C#C[C@H]1O[C@@H](n2cnc3c(Nc4cc(Br)cc(C(F)(F)F)c4)ncnc32)[C@H](O)[C@@H]1O`, the values for the inhibition in test [1], in test [2] and in test [3] were 3.1%, 2.11% and 2.53%, respectively.
On to `CC1=NN(c2ccc(C)c(C)c2)C(=O)C1=NNc1cccc(-c2cccc(NC(=O)OC(C)(C)C)c2)c1O`, for which the results for the inhibition in test [1], in test [2] and in test [3] were 1.48%, 1.44% and 0.04%, respectively.
For `O=C(NC1CCN(CCC[C@]2(c3ccc(Cl)c(Cl)c3)CCCN(C(=O)c3ccccc3)C2)CC1)c1ccc(F)cc1`, in that order: 3.29%, 2.13% and 2.74%.
The corresponding values for `COc1ccc(NC(=O)c2ccc(-c3nc(-c4ccccc4)cs3)cc2)cc1N1CCN(C)CC1` are 9.73%, 8.4% and 9.79%.
The corresponding values for `CO/C(=C/C=C/c1cc2cc(Cl)c(Cl)cc2[nH]1)C(=O)NC1CC(C)(C)N(C)C(C)(C)C1` are 2.45%, 0.74% and -0.41%.
In the case of `CC(C)COc1cc(C(=O)Nc2cnc3ccccc3c2)ccc1[N+](=O)[O-]`, the values for the inhibition in test [1], in test [2] and in test [3] were 11.9%, 10.8% and 10.9%, respectively.
Consider `COc1cc2c(cc1C(F)(F)F)N(C(=O)Nc1cc(F)cc(-c3cccnn3)c1)CC2`, for which the inhibition was -2.16% in test [1], -2.17% in test [2] and 2.7% in test [3].
For `CCN(CCCN1CCCCC1)c1cc(C)nc(Nc2ccc(C)cc2Br)n1`, in that order: 4.17%, 4.38% and 4.15%.
In the case of `COc1cccc2cc(C(=O)N[C@@H](CC(C)C)C(=O)Nc3cc(F)ccc3Br)oc12`, the inhibition in test [1] turned out to be 1.51%; in test [2] it was 0.34%; in test [3] it was 0.22%.
With `Nc1nc(N)c2c(Cl)c(CNc3cccc(C(=O)O)c3)ccc2n1`, the inhibition in test [1] was found to be 3.95%; in test [2], 2.84%; in test [3] it was 3.26%.
For `O=C(NCc1ccc(F)cc1)c1cc(Br)cc(N2CCN(c3ccncc3)CC2)c1`, in that order: 7.75%, 6.55% and 4.17%.
